Results reported in PubChem BioAssay (NCI).
This is part of a sample that, as a whole, favours compounds with a hit. Of some 83,000 tested, about 20% had one in any assay.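 For each line, cells grew in 96-well plates with the test compound present at a single concentration for 48 hours.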 Values without a mark were called inactive. Calls of active or inactive are those of the source. How the source made its calls: active means growth percent below 10; inactive means the rest.

Legend:
Assay in all cases: NCI-60 one-dose screen, 48 h (100 = growth as untreated, 0 = no growth, -100 = all killed)
Conditions in all cases: 10 µM unless noted
SK-MEL-2 melanoma = test system: SK-MEL-2 melanoma
EKVX NSCLC = test system: EKVX NSCLC
SN12C renal = test system: SN12C renal
UO-31 renal = test system: UO-31 renal
TK-10 renal = test system: TK-10 renal
ACHN renal = test system: ACHN renal
CAKI-1 renal = test system: CAKI-1 renal
A498 renal = test system: A498 renal
CCRF-CEM leukemia = test system: CCRF-CEM leukemia
MOLT-4 leukemia = test system: MOLT-4 leukemia

| Structure (SMILES) | growth (SK-MEL-2 melanoma) | growth (EKVX NSCLC) | growth (SN12C renal) | growth (UO-31 renal) | growth (TK-10 renal) | growth (ACHN renal) | growth (CAKI-1 renal) | growth (A498 renal) | growth (CCRF-CEM leukemia) | growth (MOLT-4 leukemia) |
| --- | --- | --- | --- | --- | --- | --- | --- | --- | --- | --- |
| C[C@H]1[C@H](C)CC[C@]2(COC(=O)CCC(=O)O)CC[C@]3(C)C(=CC[C@@H]4[C@@]5(C)CCCNC(C)(C)[C@@H]5CC[C@]43C)[C@H]12 | 55.6% [100 µM] | 71.5% [100 µM] | 65% [100 µM] | 65.4% [100 µM] | 81.3% [100 µM] | 60.2% [100 µM] | 54.1% [100 µM] | 70.3% [100 µM] | 73.5% [100 µM] | 46% [100 µM] |
| C#C[C@]1(O)CC[C@H]2[C@@H]3CC=C4c5nc(Nc6ccccc6[N+](=O)[O-])sc5CC[C@]4(C)[C@H]3CC[C@@]21C | 56.7% | 67.4% | 79.5% | 63.1% | 72.4% | 70.7% | 38.9% | 11.7% | 61.9% | 43.7% |
| CC/C=C(\C)C(CCC)(CN=O)C(=O)OCC (stereo not given) | 106% | 112% | 108% | 90.4% | 103% | 110% | 104% | 114% | 101% | 90.1% |
| CC(C)(C)c1cc(C(=O)Nc2cc3ccccc3cc2C(=O)NCCN)cc(C(C)(C)C)c1 | -48.8% (active) | -72.9% (active) | -64.8% (active) | -85.6% (active) | -85.9% (active) | -92.3% (active) | -84.4% (active) | -90.7% (active) | -49.6% (active) | -38.6% (active) |
| O=C1/C(=C\c2cn(CC(O)CN3CCCCC3)c3ccccc23)c2ccccc2N1c1c(Cl)cccc1Cl (stereo not given) | -83.4% (active) | -81.3% (active) | -68.2% (active) | -79.8% (active) | -75.9% (active) | -90.5% (active) | -80.3% (active) | -96.3% (active) | -4.36% (active) | -30% (active) |
| CCN(CC)CCS(=O)(=O)CCNc1ccnc2cc(Cl)ccc12 | 15.2% | 26.7% | 18.5% | -25.6% (active) | 13.5% | 7.29% (active) | 8.63% (active) | -29.1% (active) | 3.54% (active) | -30.1% (active) |
| CC(=O)O.CC(=O)O.O.[Fe] | 109% | 147% | 95.2% | 89% | 105% | 107% | 130% | 89.8% | 131% | 116% |
| Nc1ccc(Cl)c([N+](=O)[O-])c1 | 97.4% | 92% | 105% | 101% | 103% | 87% | 78.8% | 89.5% | 94% | 106% |
| NC1=NC(=O)NC1(c1ccccc1)c1ccccc1 | 68.2% | 111% | 88.1% | 96.3% | 92% | 95.8% | 94.6% | 87.6% | 86.2% | 87.6% |
| Nc1cc(NN=C(c2ccc(O)cc2)c2ccc(O)cc2)c([N+](=O)[O-])cc1[N+](=O)[O-] | -93.6% (active) | 97% | 53% | -88.7% (active) | 84.3% | 18.1% | 90.7% | 101% | 91.3% | 69.5% |
| C=C(C)[C@@H]1CC[C@]2(COCCCN)CC[C@]3(C)[C@H](CC[C@@H]4[C@@](C)(CCCNCCCN)[C@H](C(=C)C)CC[C@]43C)[C@@H]12 | -59.3% [100 µM] (active) | -60.8% [100 µM] (active) | -52% [100 µM] (active) | -79.8% [100 µM] (active) | -62.4% [100 µM] (active) | -67.5% [100 µM] (active) | -77.1% [100 µM] (active) | -77% [100 µM] (active) | -26.9% [100 µM] (active) | -31.6% [100 µM] (active) |
| CCCCN(CCCC)CC(O)c1ccc(OCc2ccccc2)c2ccccc12 (stereo not given) | 99.4% | 75.5% | 94.6% | 28.9% | 78.2% | 71.7% | 26.3% | 97.2% | 72.7% | 15.8% |
| Cc1ccc(Oc2c(/C=N/NC(=O)Cn3c(=O)sc4ccccc43)c(C)nn2-c2ccccc2)cc1 | 75.5% | 38% | 29.5% | 25.8% | 62.4% | 43.2% | 28.8% | 78.2% | 40.8% | 8.72% (active) |
| CCCCNC(=O)NS(=O)(=O)Cc1ccccc1 | 119% | 122% | 113% | 82.8% | 118% | 106% | 100% | 110% | 93.1% | 97.5% |
| CCOc1ccccc1/C=N\Nc1ccc(S(=O)(=O)c2ccc(N/N=C/c3ccccc3OCC)cc2)cc1 | 103% | 90.7% | 93.5% | 66.5% | 126% | 88.7% | 67.2% | 113% | 94.7% | 80.8% |
| Cc1ccc(S(=O)(=O)Oc2ccc(Br)cc2Br)cc1 | 75.4% | 83.3% | 95.2% | 88.9% | 94.9% | 95.6% | 65% | 74.3% | 47.7% | 47.5% |
| FC(F)(F)c1ccc2c(c1)Sc1ccccc1N2 | 106% | 91.6% | 100% | 73.6% | 101% | 101% | 82% | 80.7% | 102% | 88.7% |
| CC1(C)CC[C@]2(C(N)=O)CC[C@]3(C)C(=CC[C@@H]4[C@@]5(C)C/C(=C/c6cccnc6)C(=O)C(C)(C)[C@@H]5CC[C@]43C)[C@@H]2C1 | -57.5% [100 µM] (active) | 1.54% [100 µM] (active) | -58.8% [100 µM] (active) | -95.1% [100 µM] (active) | -14.8% [100 µM] (active) | -61.1% [100 µM] (active) | -30.6% [100 µM] (active) | -83.4% [100 µM] (active) | 2.68% [100 µM] (active) | -9.98% [100 µM] (active) |
| CC1Cc2c(Cl)ncnc2N(C)c2ccccc21 (stereo not given) | -28.2% (active) | 21.7% | 15.8% | 10.4% | 15.1% | 26% | 19.3% | -18.4% (active) | 34.2% | 8.61% (active) |
| CCCC[C@@H](C=O)NC(=O)[C@H](CC(C)C)NC(=O)[C@H](CC(C)C)NC(=O)OCc1ccccc1 | 13.4% | -14.2% (active) | 2.11% (active) | 23.8% | -20.2% (active) | 25.3% | 4.61% (active) | -47.6% (active) | -26.5% (active) | -11.7% (active) |
| COc1ccc(-c2cc(-c3ccccc3)nc(NCCNc3ccnc4cc(Cl)ccc34)n2)cc1 | -77.3% (active) | -88.1% (active) | -92.9% (active) | -91.9% (active) | -81.7% (active) | -94.2% (active) | -86.5% (active) | 5.73% (active) | -30.7% (active) | -44.4% (active) |
| Nc1nc(Cl)c2ncn(Cc3cc4c(cc3I)OCO4)c2n1 | 57.1% | 95.8% | 33% | 34.7% | 23.6% | 56.7% | 47.5% | 61.8% | 26.3% | 52.6% |
| COc1cc(NCc2cn(-c3ccc(C(=O)O)cc3)nc2-c2ccc(C(=O)O)cc2)cc(OC)c1OC | 102% | 93.1% | 94.7% | 88.9% | 91.6% | 102% | 87.9% | 66% | -17.9% (active) | 110% |
| Cc1ccccc1-n1nnc(C(=O)Nc2nc3ccc(F)cc3s2)c1C | 65.3% | 64.9% | 68.6% | 58% | 71.4% | 64.7% | 49.6% | 31.4% | 66.5% | 43.7% |
| COc1ccc(-c2ccc(NNC(=O)c3ccc(F)cc3)nn2)cc1OC | 93.5% | 40.5% | 57.1% | 34.8% | 43.7% | 54.8% | 17.3% | 2.09% (active) | 79.5% | 60.2% |
| c1ccc2c(c1)CN(CCCN1CCOCC1)C2 | 105% | 100% | 96.6% | 93.1% | 95.4% | 100% | 87.2% | 101% | 102% | 103% |
